Shown are actives, neighbours in structure and some others; about 2.9% of the full set was active somewhere.
D3 antag: D3 dopamine receptor (human) antagonism; P35462; D3R cells, DiscoveRx beta-arrestin luminescence, antagonist mode; active compounds read low; hit rate 2.5% among 360,000; max response, negative = inhibition, %; in the data active means max response below about -50%; inconclusive means no clear call, values can overlap the other calls; further: on the % scale 0 is the no-effect control and ±100 the full control effect
Target sequence (P35462 whole entry, looked up): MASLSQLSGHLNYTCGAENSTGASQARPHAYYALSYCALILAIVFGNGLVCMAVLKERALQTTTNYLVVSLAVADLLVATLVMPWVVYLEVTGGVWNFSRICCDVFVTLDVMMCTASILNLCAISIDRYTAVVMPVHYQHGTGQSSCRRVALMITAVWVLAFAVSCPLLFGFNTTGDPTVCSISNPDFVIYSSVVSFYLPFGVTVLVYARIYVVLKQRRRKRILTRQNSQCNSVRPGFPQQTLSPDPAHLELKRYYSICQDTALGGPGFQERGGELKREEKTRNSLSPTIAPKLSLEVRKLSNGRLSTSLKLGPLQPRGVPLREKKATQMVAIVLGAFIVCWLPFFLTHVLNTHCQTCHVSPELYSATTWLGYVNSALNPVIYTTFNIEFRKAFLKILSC
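Cells plated overnight at 1500 cells/well, then exposed to library compounds with dopamine controls for 90 minutes at 37 degrees C. DiscoveRx reagent added for 30–60 minutes at room temperature; luminescence read, quantitative HTS format.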
D3 ag: activates the human D3 dopamine receptor; P35462; D3R DiscoveRx beta-arrestin cells, luminescence, 90 min; max activation, %; hit rate 0.58% among 410,000; in the data active means max activation above about 30%; further: 0% is about no effect
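Cells at 1500/well, incubated overnight, then treated with pinned compounds (dopamine as control) for 90 min at 37 degrees C. DiscoveRx reagent added for 30 - 60 minutes at room temperature; luminescence read.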
Integrin act MD: integrin-mediated muscular dystrophy alleviation activation; alpha7betagal myoblasts, beta-gal FDG fluorescence, 48 h; Potency, µM (top dose mostly 38.3 µM), inactives show at the top dose activation, actives largely listed as activators; hit rate 0.064% among 350,000; active means well fitted activation curve with a large enough effect; inconclusive means small, poorly fitted or top-dose-only effect; inactive means no such curve, though single readings can be large or run the other way;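 further: potency means the concentration at half of the fitted maximal effect; 100% = response of the positive control SU9516; nearly all actives have a fitted effect of over 60% in size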
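Alpha7betagal+/- myoblasts (passage 13) were plated 16-24 hr, then exposed to compounds (1:260 dilution of DMSO stock) for 48 hours at 37C. After MPER lysis, β-galactosidase reporter activity was read as FDG fluorescence (ex 480/em 540) after 30 minutes.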
An asterisk follows results filed as active; ? = inconclusive; / = no result given; ! = repeats disagree; [ ] = dose if it differs, or a comment.

SMILES	D3 antag	D3 ag	Integrin act MD
O=C(Nc1nc(N2C(=O)c3ccccc3C2=O)n(-c2ccccc2)n1)c1ccc(F)cc1	-55*	12	1%
CC(C)(C)c1nc(S(=O)(=O)c2ccc(Cl)cc2)c(N2CCOCC2)o1	-28	-8	14%
O=C(NC1CCCC1)C(c1ccc(Cl)cc1)N1CCN(C2CCCCC2)CC1 (stereo not given)	-6	-17	-7%
O=C(CCCSc1nc(-c2ccco2)cc(C(F)(F)F)n1)NCC1CCCO1 (stereo not given)	17	-4	4%
COc1cccc(-c2sc3ccc(OC)cc3c2-c2ccc(OCCN(C)C)cc2)c1	-79*	-17	-2%
COc1ccc(-n2cc(CNC3CCN(C)CC3)c(-c3cccc(F)c3)n2)cc1	-28	-11	-55%
O=C(C1=C[C@@H]2[C@H]3C(=O)N(c4ccc(Cl)cc4)C(=O)[C@H]3[C@@H](C(=O)c3ccc(Cl)cc3)N2C=C1)c1ccccc1	-1	-2	4%
COC(=O)Cc1sc(-c2ccccn2)nc1-c1ccccc1	3	0	4%
O=C(NCCS(=O)(=O)N1CCN(c2ccccc2)CC1)c1ccccc1F	-4	-7	-37%
COc1ccc(N(CC(=O)NCc2ccccc2Cl)S(=O)(=O)c2c(C)n[nH]c2C)cc1	13	0	28%
CCCS(=O)(=O)N1CCCC(C(=O)NCCCN2CCN(c3cccc(Cl)c3)CC2)C1 (stereo not given)	-25	0	-9%
O=C(CN1CCCCCC1)Nc1cc(C(F)(F)F)ccc1Cl	-77*	-6	25%
COc1cccc(OCC(O)CN2CCC(CN3C(=O)c4cccc5cccc(c45)C3=O)CC2)c1 (stereo not given)	-52*	-13	-65%
CCC(C)c1ccccc1OCCCCN1CCCC1 (stereo not given)	-72*	-27	-64%
CCC(C)C(=O)Nc1nc2c(s1)C(=O)CC(C)(C)C2 (stereo not given)	-4	-3	15%
Cc1nnc(SCC(=O)N2CCC(Cc3ccccc3)CC2)n(N)c1=O	-99*	-26	8%
Cc1ccc(NC(=O)CCCn2c3ccccc3c(=O)c3cc(C)ccc32)c(Br)c1	/	39*	/
COc1ccccc1NC(=O)N1CCC(C(=O)c2ccc(Cl)cc2)CC1	2	-12	14%
C=CCc1cc(Cl)ccc1OCCCNC(C)C	?	-44	?
COc1cc(/C=N/N2CCN(Cc3ccc(Cl)cc3)CC2)cc(Br)c1O	-14	-1	6%
Cc1nc(N2CCCC2)ncc1C(=O)NCc1ccc(F)cc1	/	1	/
Cc1cccc(-c2noc(-c3ccno3)n2)c1	29	1	0%
Oc1ccc2ccccc2c1CNc1ccc(Br)cn1	24	4	20%
O=c1oc2cc(O)c(Cl)cc2c2ccccc12	-12	-2	25%
COc1ccc(Nc2ncnc3ccc(C)cc23)cc1	26	1	3.5µM*
SMILES	D3 antag	D3 ag	Integrin act MD
C=CCNCCCCOc1c(Cl)cc(C)cc1Br	18	-3	2%
CCOC(=O)c1ccc(N2C(=O)C(O)=C(C(C)=O)C2c2ccc(O)c(OC)c2)cc1 (stereo not given)	?	6	25%
CCSc1nc(C)cc(C)c1S(=O)(=O)c1ccccc1C	31	-6	-15%
Cc1cccc(C2c3[nH]c4ccccc4c3CCN2C(=O)c2cn(C)c3ccccc3c2=O)n1 (stereo not given)	?	-5	-10%
CN1CCc2c(sc3c2C(=O)NC(c2ccc(-c4ccc(Cl)cc4)o2)N3)C1 (stereo not given)	-81*	-25	-4%
Cc1ccccc1CSCc1ccc(C(=O)NCCCN2CCOCC2)o1	17	2	0%
O=C(Nc1ccc2c(c1)OCCO2)C(c1ccc(C(F)(F)F)cc1)n1c(=O)c(-c2cc3ccccc3[nH]2)nc2ccccc21 (stereo not given)	11	6	/
Cc1ccc(S(=O)(=O)n2nc(OC(=O)c3c(-c4ccccc4Cl)noc3C)cc2N)cc1	-58*	5	-36%
COc1ccc(CNC(=O)C2CCN(S(=O)(=O)c3c(C)n[nH]c3C)CC2)cc1	-15	-4	21%
Cc1ccc(NC(=O)Nc2nnc(Cc3ccc(F)cc3)s2)cc1	4	6	-3%
CCN(CC)CCNC(=O)C1(c2ccccc2)CCCCC1	-16	-34	-2%
CCCCCCCC(=O)Nc1cc(C(=O)NCCC)ccc1N1CCC2(CC1)CC(c1ccccc1)=NO2	-119*	48*	-1%
COc1ccc(CN(C(=O)c2nsc(Cl)c2Cl)C(C(=O)NC2CCCC2)c2ccc(C)cc2)cc1 (stereo not given)	-25	-11	-5%
COc1ccccc1-c1nnc(SCC(=O)Nc2ccc(N3CCOCC3)cc2)n1N	4	5	-2%
CC(C)(C)n1nnnc1CN1CCN(C(c2ccccc2)c2ccccc2)CC1	16	1	-45%
CN(NC(=O)/C=C/C(=O)O)c1ncc(C(F)(F)F)cc1Cl	-3	2	-10%
c1ccc(N/N=C(\Cc2nc3ccccc3[nH]2)c2ccccc2)cc1	4	1	15%
Cc1ccc(-c2ccc([C@H]3[C@@H]4C=CCC[C@@]4(C)C(=O)N3Cc3ccccc3)c(F)c2)cc1	17	1	17%
O=S(=O)(Nc1ccccc1N1CCCCC1)c1cccs1	-11	-5	-20%
Cc1cccc(C(=O)O/N=C(\N)c2cccc([N+](=O)[O-])c2)c1	-29	-15	2%[7.66 µM]
CCOC(=O)c1sc(NC(=S)NC(=O)CC(C)C)cc1C	-78*	8	10%
O=C(NCCN1CCN(c2ccccc2)CC1)C1CCN(S(=O)(=O)c2cccc3nonc23)CC1	-7	41*	-15%
Cc1ccc(Cl)cc1-c1cc(C(=O)NCc2cccc(Cl)c2)[nH]n1	?	-15	/
Clc1cccc2c1Sc1ccccc1CC2N1CCNCC1 (stereo not given)	-55*	-36	-43%
CC(C)CN=Cc1c(O)c([N+](=O)[O-])cc2oc3c(c12)CCCC3	-106*	-28	18%
SMILES	D3 antag	D3 ag	Integrin act MD
CN(c1ccccc1)S(=O)(=O)c1ccc2c(c1)OCCO2	-11	41*	-6%
CC(C)(C)C1CCC(N2CCN(c3ccccc3)CC2)CC1 (stereo not given)	-53*	1	-46%
N#C/C(=C/c1ccc(O)c(O)c1)C(=O)NCc1ccc(Cl)cc1	-50*	-10	0%
COc1cc2c(cc1NC(=O)CSc1ccccc1)oc1ccccc12	10	4	-18%
COc1cc(OC)cc(-c2c(-c3cccs3)c3cc(-c4ccc5c(c4)OCO5)ccc3n2C)c1	3	1	0%
Cc1cccc(NC(=O)CNC(=O)C(NC(=O)Cc2ccccc2)C(C)C)c1C (stereo not given)	-20	1	-21%
O=C(CCn1cnnn1)Nc1ccccc1F	-5	-1	19%
CC(=O)Nc1sc2c(c1-c1nc3ccccc3s1)CCN(C(C)C)C2	-116*	-10	-70%
C[C@@H]1CN([C@H](C)CO)C(=O)c2cc(Br)cnc2O[C@H]1CN(C)Cc1ccccc1	-21	-4	4%
NC(=S)n1[nH]c(-c2ccccc2)c(N=Nc2ccccc2C(=O)N2CCOCC2)c1=O	-16	19	-10%
CC(=O)Oc1cc2oc(=O)cc(C)c2cc1Cl	3	3	1%

Bioassay records: PubChem, National Center for Advancing Translational Sciences (NCATS)
